# “And” between values parts separate entries of the source, which are not always exact repeats. Identical values can stand only once. Unmarked numbers belong to inactive results. Inconclusive results are not listed. A call without a number means that no potency is given here. The source made the active and inactive calls. Unless noted, calls come from the whole dose curve; as a rule, active = well fitted curve in the direction sought with a large enough effect in the repeat runs; inconclusive = weak or mixed curves; inactive = no such curve, though single readings can be large; an effect the other way counts as inactive or inconclusive. Numbered stars: 1 amine (or outer) side, 2 acyl side, 3 side chain; on linkers, the order of the positions; unused ones are H or OH. Bridge positions count the residues as written; N and C are the ends. Square brackets hold non-standard residues; d marks the D form. Peptide text beside a SMILES is read from it. I, II: the chains in the order shown. Actinocin(9to1) = Cc1c2oc3c(C)ccc(C(=O)[*:1])c3nc-2c(C(=O)[*:2])c(N)c1=O; NMeV = CN[C@H](C(=O)O)C(C)C; Sar = CNCC(=O)O
# Columns and labels:
# [1] = target: Nuclear receptor ROR-gamma (Homo sapiens) (UniProt P51449); assay: qHTS assay for small molecule antagonists of the retinoid-related orphan receptor gamma (ROR-gamma) signaling pathway (AID 651802; active = well fitted curve in the direction sought with a large enough effect; an effect the other way counts as inactive or inconclusive; note: nearly all actives have a fitted effect of over 60% in size; note: potency is the fitted concentration of half-maximal effect)
# Nuclear receptor ROR-gamma (Homo sapiens), sequence (P51449 whole entry, looked up): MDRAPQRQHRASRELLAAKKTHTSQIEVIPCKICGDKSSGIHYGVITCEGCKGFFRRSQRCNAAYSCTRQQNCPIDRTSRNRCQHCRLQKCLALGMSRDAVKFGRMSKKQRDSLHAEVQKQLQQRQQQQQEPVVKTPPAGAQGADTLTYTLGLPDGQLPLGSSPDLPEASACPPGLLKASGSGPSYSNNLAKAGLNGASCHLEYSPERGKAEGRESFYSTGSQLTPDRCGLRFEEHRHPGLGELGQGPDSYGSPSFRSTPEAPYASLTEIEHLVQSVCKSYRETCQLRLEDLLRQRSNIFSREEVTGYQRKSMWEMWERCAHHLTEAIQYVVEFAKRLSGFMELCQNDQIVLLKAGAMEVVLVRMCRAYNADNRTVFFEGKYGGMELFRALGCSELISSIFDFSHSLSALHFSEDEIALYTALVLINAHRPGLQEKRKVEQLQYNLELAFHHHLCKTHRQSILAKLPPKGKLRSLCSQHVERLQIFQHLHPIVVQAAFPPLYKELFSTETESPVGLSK
# How it was run: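 CHO, TET-inducible ROR + RORE-LUC reporter, 1536-well qHTS. Compound pinned, doxycycline added, 16hr 37C/5% CO2. ONE-Glo, 30 min RT, luminescence; signal drop scored as antagonism.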
# [2] = qHTS assay for small molecule agonists of the antioxidant response element (ARE) signaling pathway measured by Nrf2-dependant transcriptional activity (AID 720636);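 note: HepG2 cells with an ARE-driven luciferase reporter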
# How it was run: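 Attachment 6 hr at 37 C, then compound versus DMSO vehicle for 16 hr in ARE-luc HepG2 cells (1% dialyzed FBS); luminescence recorded 30 min after ONE-Glo addition at room temperature.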
# [3] = qHTS assay for small molecule antagonists of the retinoid-related orphan receptor gamma (ROR-gamma) signaling pathway - cell viability counter screen (AID 720652);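 note: compound exposure lasted 16 hr before ATP read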; note: potency is the fitted concentration of half-maximal effect
# How it was run: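 Luminescence from CellTiter-Glo after 30 min at room temperature reported cellular ATP as the cytotoxicity measure. Cells were the CHO reporter line with doxycycline-induced ROR-gamma expression, exposed to compound for 16 hr at 37 C.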
# [4] = qHTS assay for small molecule agonists of the antioxidant response element (ARE) signaling pathway measured by Nrf2-dependant transcriptional activity - cell viability counter screen (AID 720653); conditions: ARE-bla HepG2 viability, CellTiter-Glo ATP luminescence, 16 h; active compounds read low
# How it was run: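 Cytotoxicity counter screen: intracellular ATP quantified by CellTiter-Glo luminescence in the same ARE-bla HepG2 plates, after 16 h compound exposure and a 2 h beta-lactamase substrate step.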
# [5] = target: Arylsulfatase A (Homo sapiens) (UniProt P15289); assay: qHTS screen for enhancers of Arylsulfatase A (ASA1): LOPAC Validation Assay (AID 720538; active = well fitted curve in the direction sought with a large enough effect; an effect the other way counts as inactive or inconclusive); conditions: outcome: dose series up to 57.5 µM
# Arylsulfatase A (Homo sapiens), sequence (P15289 whole entry, looked up): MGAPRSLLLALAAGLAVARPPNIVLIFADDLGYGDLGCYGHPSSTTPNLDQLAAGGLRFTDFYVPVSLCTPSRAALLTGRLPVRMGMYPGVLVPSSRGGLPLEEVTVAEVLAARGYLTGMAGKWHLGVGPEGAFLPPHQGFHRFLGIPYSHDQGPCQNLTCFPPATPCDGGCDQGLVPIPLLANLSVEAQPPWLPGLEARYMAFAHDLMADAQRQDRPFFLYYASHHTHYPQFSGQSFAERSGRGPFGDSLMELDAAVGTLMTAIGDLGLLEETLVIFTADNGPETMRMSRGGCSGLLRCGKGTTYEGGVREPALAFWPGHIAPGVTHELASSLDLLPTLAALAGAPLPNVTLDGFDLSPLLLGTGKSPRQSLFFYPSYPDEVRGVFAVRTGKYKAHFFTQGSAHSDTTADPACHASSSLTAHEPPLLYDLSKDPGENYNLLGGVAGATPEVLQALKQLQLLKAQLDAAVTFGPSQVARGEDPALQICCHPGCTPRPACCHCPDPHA
# How it was run: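 First, ASA-I179S fibroblasts from an MLD patient adhered for 6 hrs. Next, compounds were added for 48h. Then pNCS substrate (0.5mM final) with lysis buffer reacted 14h at room temperature before NaOH stop and fluorescence measurement.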
# [6] = qHTS for compounds that reverse cellular toxicity of Amyloid beta (A-beta) peptide in yeast: LOPAC Validation Assay (AID 720559; active = well fitted curve in the direction sought with a large enough effect; an effect the other way counts as inactive or inconclusive)
# How it was run: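 Activity is expressed relative to DMSO and an equimolar ferric chloride/clioquinol mix. Compounds were pinned into medium with A-beta-expressing yeast, grown 48 hr at 30 C, then read by absorbance at 600 nm.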
# [7] = qHTS for Activators of Parkin Expression: LOPAC Validation Assay (NLuc Reporter) (AID 720572; active = well fitted curve in the direction sought with a large enough effect; an effect the other way counts as inactive or inconclusive)
# How it was run: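 Parkin promoter-driven FLuc/NLuc neuronal reporter cells; 24 h plating, 7-pt dose response, 24 h at 37 C/5% CO2; FLuc then NanoLuc reagent, 10 min each, luminescence; DMSO/positive control normalized.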
# [8] = qHTS for Activators of Parkin Expression: LOPAC Validation Assay (FLuc Reporter) (AID 720573; active = well fitted curve in the direction sought with a large enough effect; an effect the other way counts as inactive or inconclusive)
# How it was run: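 A neuronal cell line harbouring FLuc and NLuc reporters behind the Parkin promoter was exposed to compounds for 24 h. Firefly luciferase signal, measured after 10 min with detection reagent, was scaled to DMSO and positive-control wells.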
# [9] = target: Tyrosine-protein kinase Yes (Homo sapiens) (UniProt P07947); assay: qHTS for small molecule inhibitors of Yes1 kinase: Primary Screen (AID 686947; active = well fitted curve in the direction sought with a large enough effect; an effect the other way counts as inactive or inconclusive; note: nearly all actives have a fitted effect of over 60% in size)
# Tyrosine-protein kinase Yes (Homo sapiens), sequence (P07947 whole entry, looked up): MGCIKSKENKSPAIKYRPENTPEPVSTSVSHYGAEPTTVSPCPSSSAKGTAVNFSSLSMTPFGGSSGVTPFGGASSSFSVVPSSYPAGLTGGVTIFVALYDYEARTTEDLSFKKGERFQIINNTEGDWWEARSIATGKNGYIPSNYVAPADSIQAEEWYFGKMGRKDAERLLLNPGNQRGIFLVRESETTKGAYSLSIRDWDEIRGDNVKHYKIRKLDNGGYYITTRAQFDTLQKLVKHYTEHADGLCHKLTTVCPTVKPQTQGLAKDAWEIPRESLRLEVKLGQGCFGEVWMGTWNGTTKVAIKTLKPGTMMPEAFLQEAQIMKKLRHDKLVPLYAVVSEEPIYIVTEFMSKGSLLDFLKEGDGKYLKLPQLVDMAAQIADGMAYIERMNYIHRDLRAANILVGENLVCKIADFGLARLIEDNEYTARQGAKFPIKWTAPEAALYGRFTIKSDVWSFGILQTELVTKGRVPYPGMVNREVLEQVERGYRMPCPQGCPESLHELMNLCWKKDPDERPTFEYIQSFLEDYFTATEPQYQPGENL
# How it was run: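 Yes1 (4 nM) preincubated 20 min with compound, then 60 min room-temperature reaction with 0.1 mM ATP and 0.3 mg/mL poly(E4Y) in pH 7.5 Tris, 10 mM MgCl2. ADP measured by ADP-Glo luminescence, normalised to enzyme/no-enzyme controls.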
# [10] = qHTS for small molecule inhibitors of Yes1 kinase: Counter Assay (AID 686950; active = well fitted curve in the direction sought with a large enough effect; an effect the other way counts as inactive or inconclusive;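 note: no kinase present so only ADP-Glo detection of a fixed ADP amount is tested; luminescence from ADP-Glo reporting ADP in a fixed ATP and ADP mixture; series mostly up to about 77 µM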)
# How it was run: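 Luminescence read-out from ADP-Glo quantifies a fixed ADP amount (0.02 mM ADP with 0.08 mM ATP) after 60 min at room temperature; signal is normalized between DMSO wells with ATP/ADP and with 0.1 mM ATP alone.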
smiles,measurement,setting,value
C=CCc1ccc(O)c(OC)c1,Potency,[1],inactive
same,Potency,[2],inactive
same,Potency,[3],inactive
same,max response,[4],-2.21% and -7.34%
O=c1ccc2ccccc2o1,Potency,[1],inactive
same,Potency,[2],inactive
same,Potency,[3],inactive
same,max response,[4],0.83% and -14.1% and -0.794%
CCCC1O[C@@H]2C[C@H]3[C@@H]4CCC5=CC(=O)C=C[C@]5(C)[C@H]4[C@@H](O)C[C@]3(C)[C@]2(C(=O)CO)O1 (stereo not given in full),outcome,[5],inactive
same,outcome,[6],inactive
same,outcome,[7],inactive
same,outcome,[8],inactive
O=C1CCC(c2ccc(-n3ccnc3)cc2)=NN1,outcome,[5],inactive
same,outcome,[6],inactive
same,outcome,[7],inactive
same,outcome,[8],inactive
CC(=O)O[C@]1(C(C)=O)CC[C@H]2[C@@H]3C[C@H](C)C4=CC(=O)CC[C@]4(C)[C@H]3CC[C@@]21C,Potency,[1],16.8 µM (active)
same,Potency,[2],inactive
same,Potency,[3],inactive
same,max response,[4],-14.4% and -14.9%
"Cc1c2oc3c(C)ccc(C(=O)N[C@@H]4C(=O)N[C@H](C(C)C)C(=O)N5CCC[C@H]5C(=O)N(C)CC(=O)N(C)[C@@H](C(C)C)C(=O)O[C@@H]4C)c3nc-2c(C(=O)N[C@@H]2C(=O)N[C@H](C(C)C)C(=O)N3CCC[C@H]3C(=O)N(C)CC(=O)N(C)[C@@H](C(C)C)C(=O)O[C@@H]2C)c(N)c1=O (I: T[dV]P[Sar][NMeV] / II: T[dV]P[Sar][NMeV]; ester I:1-I:C, II:1-II:C; linker I:N-II:N via Actinocin(9to1))",Potency,[1],0.0266 µM (active)
same,Potency,[3],0.106 µM (active)
same,max response,[4],-29.7% and -9.89%
CC(=O)Oc1ccc(C(c2ccc(OC(C)=O)cc2)c2ccccn2)cc1,Potency,[1],inactive
same,Potency,[2],inactive
same,Potency,[3],inactive
same,max response,[4],4.78%
Nc1ccn([C@@H]2O[C@H](CO)[C@@H](O)C2(F)F)c(=O)n1,outcome,[9],inactive
same,outcome,[10],inactive
COc1cccc2c1C(=O)c1c(O)c3c(c(O)c1C2=O)C[C@@](O)(C(C)=O)C[C@@H]3O[C@H]1C[C@H](N)[C@H](O)[C@H](C)O1,Potency,[1],18.8 µM (active)
same,Potency,[3],13.3 µM (active)
NC(=NCCCCCCN=C(N)/N=C(\N)Nc1ccc(Cl)cc1)/N=C(\N)Nc1ccc(Cl)cc1,Potency,[1],26.6 µM (active)
same,Potency,[2],inactive
same,Potency,[3],42.2 µM (active)
same,max response,[4],-4.14%
O=C1OC(c2ccc(O)cc2)(c2ccc(O)cc2)c2ccccc21,Potency,[1],66.8 µM (active)
same,Potency,[2],inactive
same,Potency,[3],inactive
same,max response,[4],4.44% and -20.6%
CN1C2CCC1CC(OC(=O)c1c[nH]c3ccccc13)C2 (stereo not given),outcome,[5],inactive
same,outcome,[6],inactive
same,outcome,[7],inactive
same,outcome,[8],inactive
Oc1ccc(O)cc1,Potency,[1],10.6 µM (active)
same,outcome,[5],inactive
same,outcome,[6],inactive
same,outcome,[7],inactive
same,outcome,[8],inactive
same,max response,[4],-23.3%
CCCn1c(=O)[nH]c(=O)c2[nH]cnc21,outcome,[5],inactive; inhibitor; fitted 0.151 uM

# Source: PubChem BioAssay (NCATS)
